# Test results: ChEMBL document CHEMBL3433997, “St. Jude Leishmania screening dataset” (2016)
# What was measured:
# Assay type in all cases: functional
# [1] = biological target: Solute carrier family 2, facilitated glucose transporter member 1 (Homo sapiens) (UniProt P11166); assay: ST_JUDE_LEISH: Cytotoxicity at 2uM final concentration against transgenic Leishmania Mexicana promastigotes LmGLUT1 that are glucose transport deficient and complemented with the human glucose transporter GLUT1. Activity is measured by DNA content using SYBR green in vitro
# Solute carrier family 2, facilitated glucose transporter member 1 (Homo sapiens), sequence (P11166 whole entry): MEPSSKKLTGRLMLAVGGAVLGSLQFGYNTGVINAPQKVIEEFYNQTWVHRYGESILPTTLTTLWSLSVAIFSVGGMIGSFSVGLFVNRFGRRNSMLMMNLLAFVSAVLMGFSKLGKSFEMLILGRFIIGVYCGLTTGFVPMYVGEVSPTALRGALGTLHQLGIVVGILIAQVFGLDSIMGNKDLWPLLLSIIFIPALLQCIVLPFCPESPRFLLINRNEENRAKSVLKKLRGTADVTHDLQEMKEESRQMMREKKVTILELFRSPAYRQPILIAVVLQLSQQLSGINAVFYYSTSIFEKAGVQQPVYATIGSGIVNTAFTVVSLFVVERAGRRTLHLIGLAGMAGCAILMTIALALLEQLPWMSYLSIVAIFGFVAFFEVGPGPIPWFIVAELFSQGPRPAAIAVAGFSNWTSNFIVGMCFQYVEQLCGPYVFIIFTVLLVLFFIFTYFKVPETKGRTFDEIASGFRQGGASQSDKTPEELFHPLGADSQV
# [2] = biological target: Hexose transporter 1 (Plasmodium falciparum) (UniProt O97467); assay: ST_JUDE_LEISH: Cytotoxicity at 2uM final concentration against transgenic Leishmania Mexicana promastigotes LmPfHT that are glucose transport deficient and complemented with the Plasmodium falciparum hexose transporter. Activity is measured by DNA content using SYBR green in vitro
# [3] = biological target: Glucose transporter (Leishmania mexicana) (UniProt O61059); assay: ST_JUDE_LEISH: Cytotoxicity at 2uM final concentration against transgenic Leishmania Mexicana promastigotes LmGT2 that are glucose transport deficient and complemented with the L. Mexicana glucose transporter 2. Activity is measured by DNA content using SYBR green in vitro
Structure (SMILES),inhibition [1],inhibition [2],inhibition [3]
CC1(C)NC(N)=NC(=N)N1OCCNCc1ccc(Cl)cc1,4.58%,4.01%,3.92%
Cc1cc(=O)c(-c2ccc(OCc3ccc(OC(F)(F)F)cc3)cc2)c(C)[nH]1,7.02%,4.41%,2.08%
OCC1CCN(Cc2ccc(-c3cccc(-c4nc5cc(F)ccc5[nH]4)c3)cc2)CC1,-1.93%,-1.06%,-1.42%
COc1ccc2c(c1)nc(CNC(=N)N)n2Cc1ccc(Cl)cc1,1.63%,1.08%,1.85%
CC(CN(C)C)C(=O)Nc1cccc(-c2cccc(-c3nc4cc(F)ccc4[nH]3)c2)c1 (configuration not stated),-2.1%,-1.06%,-3.91%
COc1cc(F)c2ncc(Cl)c(CCN3CCC(NCc4ccc5c(c4)NC(=O)CO5)CC3)c2c1,7.29%,7.51%,2.39%
COC(=O)CCCCOc1cc(Cc2cnc(N)nc2N)cc(OC)c1OC,2.26%,1.3%,1.88%
CCOc1ccc2nc3cc(NC(=O)c4ccco4)ccc3c(N)c2c1,3.66%,3.27%,2.78%
Oc1ccc(OCc2ccccn2)cc1,3.05%,6.09%,4.04%
COc1ccc(CN2CCC(NCc3cccc(-n4ccnc4)c3)CC2)cc1,3.99%,3.17%,2.72%
COc1cccc(CNC(=O)c2cccc(-c3ccc(CN4CCC(N5CCCC5)CC4)cc3)n2)c1,7.47%,5.46%,8.7%
COc1ccc(-c2cnc3[nH]cc(-c4ccc(C(=O)O)c(C)c4)c3c2)cn1,0.31%,-0.48%,0.32%
COc1cc(C(=O)Nc2cccc(-c3cn4cccc(C)c4n3)c2)cc(OC)c1OC,15.8%,10.9%,10.5%
O=c1ccc2ccc(F)cc2n1CCN1CCC(NCc2ccc(-c3ccccn3)s2)CC1,4.21%,3.12%,-0.91%
c1ccc2c(Nc3ccc(Oc4ccc(Nc5c6ccccc6nc6ccccc56)cc4)cc3)c3ccccc3nc2c1,2.32%,0.88%,-1.82%
CC1(C)[C@H]2CC[C@@H](CNc3nc(NCCc4c[nH]cn4)nc(Nc4ccc5c(c4)OCO5)n3)[C@@H]1C2,2.49%,0.99%,0.68%
CN(C)c1ccc(C(c2ccc(N(C)C)cc2)c2cc([N+](=O)[O-])ccc2Cl)cc1,0.57%,0.82%,-3.09%

Structure (SMILES),inhibition [1],inhibition [2],inhibition [3]
CC(=O)Nc1ccc(OCCN(Cc2ccccc2C(F)(F)F)c2ccc(C#N)c(C(F)(F)F)c2)cc1,18.7%,16%,28.2%
COc1ccccc1CCNc1nc(C)cc(N[C@@H](Cc2ccccc2)C(=O)NCCCOC(C)C)n1,3.06%,3.2%,-0.1%
CCCNC(=O)C1Cc2c([nH]c3cc(Br)ccc23)C2(CCN(CCc3ccccc3)CC2)N1 (configuration not stated),2.03%,1.9%,1.75%
CC(C)c1ccc(NC(=O)N[C@H]2CCN(CCCCCNC(=O)/C=C/c3ccc(Cl)c(Cl)c3)C2)cc1,2.04%,-3.46%,2.9%
NC1CCCN(Cc2ccc(-c3ccc(-c4nc5cc(F)ccc5[nH]4)s3)cc2)C1 (configuration not stated),2.77%,3.22%,3.45%
CC(=O)c1c(Cc2cccc(C(F)(F)F)c2)c[nH]c1C,5.85%,3.6%,-0.87%
COc1cc(C(=O)NCCCN2CCN(c3cccc(Cl)c3)CC2)ccc1-c1cc2cc(Cl)c(Cl)cc2[nH]1,4.57%,4.17%,3.53%
COC1(C)Oc2ccc3cccc([N+](=O)[O-])c3c2C1=O (configuration not stated),0.18%,-0.47%,-0.75%
CN(C)CCN(C)Cc1ccc(-c2ccc3c(Nc4ccc(F)cc4Cl)ccnc3c2)o1,1.3%,0.81%,-0.21%
CCCc1cc(Cc2cnc(N)nc2N)cc(CC)c1OC,6.06%,4.59%,2.29%
COCCN1CCN(Cc2ccc(-c3ccc(-c4nc5cccc(C)c5[nH]4)s3)cc2)CC1,8.84%,6.85%,4.87%
NC(=O)c1ccc(-c2ccc3ccnc(N)c3c2)cc1,7.25%,6.12%,4.88%
COc1ccc2ncc(F)c(CCN3CC[C@@H](CNCc4nc5c(cc4C)SCC(=O)N5)C3)c2n1,3.29%,3.35%,0.49%
CC(=O)Nc1ccc(CNCCc2ccc(NC(=O)c3cc(Cl)cc(Cl)c3)cc2)cc1,-0.73%,0.23%,-1.09%
OC1(Cc2ccccc2)CCN(Cc2cccc(-c3c[nH]c4nc(NC5CCCC5)ncc34)c2)CC1,9.83%,8.36%,6.99%
O=[N+]([O-])c1cccc(Nc2nccc(-c3cnn4ncccc34)n2)c1,83%,85.4%,79.9%
Cc1ccc(Nc2nc(C)cc(Nc3cccc(C#N)c3)n2)cc1,42.3%,65.8%,16.3%
